Results as given in article PMC10812921, “Transcriptional Coactivator BOB1 (OBF1, OCA-B) Modulates the Specificity of DNA Recognition by the POU-Domain Factors OCT1 and OCT2 in a Monomeric Configuration”.

Legend:
POU1 (OCT1 POU domain) = POU1 (OCT1 POU domain) (human, UniProt P14859 260-458); experiment: EMSA-SELEX-seq; no BOB1; 20 mM Tris-HCl pH 7.6, 140 mM NaCl, 10% glycerol, 0.5 mM EDTA, 0.05% Triton X-100, 0.1 mg/mL BSA, 0.1 mg/mL poly(dI-dC), 5 mM DTT, room temperature, 20 min; high values mean tight binding; settings: protein: recombinant; dsDNA, one strand shown
In short: (§1)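 Binding preference is the percentage of sequenced 8-mers matching a motif pattern. Tagged POU-domain proteins expressed in E. coli BL21 were purified under denaturing conditions and renatured. For binding, 30 ng protein met 300 ng of a PCR-amplified double-stranded random 35-nt library, with or without 28 ng coactivator protein, in 20 μL Tris–HCl pH 7.6 binding buffer for 20 min at RT. Complex bands were cut from native 6% PAGE, eluted and PCR-amplified over four rounds, then Illumina-sequenced.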

POU2 (OCT2 POU domain) = biological target: T1, POU2 (OCT2 POU domain) (human, UniProt P09086 175-386); experiment: as above; settings: protein: recombinant; dsDNA, one strand shown
T1 sequence: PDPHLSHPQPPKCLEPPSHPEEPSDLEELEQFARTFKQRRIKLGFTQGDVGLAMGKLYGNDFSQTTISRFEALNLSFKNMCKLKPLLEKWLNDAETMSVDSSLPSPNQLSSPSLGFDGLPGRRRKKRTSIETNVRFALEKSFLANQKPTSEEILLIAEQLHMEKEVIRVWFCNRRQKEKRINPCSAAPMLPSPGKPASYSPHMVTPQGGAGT
In short: as §1

[1] = biological target: POU1 (OCT1 POU domain);BOB1 (OBF1, OCA-B) (human;human, UniProt P14859;Q16633 260-458;1-256, |); experiment: EMSA-SELEX-seq; with BOB1 (ternary complex band); 20 mM Tris-HCl pH 7.6, 140 mM NaCl, 10% glycerol, 0.5 mM EDTA, 0.05% Triton X-100, 0.1 mg/mL BSA, 0.1 mg/mL poly(dI-dC), 5 mM DTT, room temperature, 20 min; high values mean tight binding; settings: protein: recombinant;recombinant; copies: 1;1; dsDNA, one strand shown
In short: as §1

[2] = biological target: T2, POU2 (OCT2 POU domain);BOB1 (OBF1, OCA-B) (human;human, UniProt P09086;Q16633 175-386;1-256, |); experiment: as above; settings: protein: recombinant;recombinant; copies: 1;1; dsDNA, one strand shown
T2 sequence 1: T1 sequence
T2 sequence 2: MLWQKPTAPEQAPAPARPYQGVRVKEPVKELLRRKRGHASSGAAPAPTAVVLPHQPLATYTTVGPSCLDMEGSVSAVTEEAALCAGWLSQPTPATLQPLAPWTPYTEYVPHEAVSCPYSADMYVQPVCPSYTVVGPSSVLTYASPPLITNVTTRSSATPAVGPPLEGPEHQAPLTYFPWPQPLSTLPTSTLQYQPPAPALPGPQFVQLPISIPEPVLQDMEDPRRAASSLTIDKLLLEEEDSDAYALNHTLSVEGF
In short: as §1

Sequence of POU1 (OCT1 POU domain) (P14859 260-458): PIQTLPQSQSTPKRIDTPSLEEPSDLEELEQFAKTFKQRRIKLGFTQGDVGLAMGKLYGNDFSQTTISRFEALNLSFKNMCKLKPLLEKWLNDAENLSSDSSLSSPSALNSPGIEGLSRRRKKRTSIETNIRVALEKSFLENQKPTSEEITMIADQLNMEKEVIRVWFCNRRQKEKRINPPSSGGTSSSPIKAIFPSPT

Sequence: ACCAAAAT
- binding signal (POU1 (OCT1 POU domain)): 0.0446 % of ANNNNAAN 8-mers
- binding signal (POU2 (OCT2 POU domain)): 0.0397 % of ANNNNAAN 8-mers
- binding signal [1]: 0.055 % of ANNNNAAN 8-mers
- binding signal [2]: 0.0537 % of ANNNNAAN 8-mers

Sequence: AGGCAAAC
- binding signal (POU1 (OCT1 POU domain)): 0.0866 % of ANNNNAAN 8-mers
- binding signal (POU2 (OCT2 POU domain)): 0.0512 % of ANNNNAAN 8-mers
- binding signal [1]: 0.157 % of ANNNNAAN 8-mers
- binding signal [2]: 0.0817 % of ANNNNAAN 8-mers

Sequence: AATTTAAT
- binding signal (POU1 (OCT1 POU domain)): 0.306 % of ANNNNAAN 8-mers
- binding signal (POU2 (OCT2 POU domain)): 0.333 % of ANNNNAAN 8-mers
- binding signal [1]: 0.182 % of ANNNNAAN 8-mers
- binding signal [2]: 0.162 % of ANNNNAAN 8-mers

Sequence: ACCTGAAA
- binding signal (POU1 (OCT1 POU domain)): 0.0183 % of ANNNNAAN 8-mers
- binding signal (POU2 (OCT2 POU domain)): 0.0247 % of ANNNNAAN 8-mers
- binding signal [1]: 0.0215 % of ANNNNAAN 8-mers
- binding signal [2]: 0.019 % of ANNNNAAN 8-mers

Sequence: ATTCCAAG
- binding signal (POU1 (OCT1 POU domain)): 0.045 % of ANNNNAAN 8-mers
- binding signal (POU2 (OCT2 POU domain)): 0.0512 % of ANNNNAAN 8-mers
- binding signal [1]: 0.032 % of ANNNNAAN 8-mers
- binding signal [2]: 0.0446 % of ANNNNAAN 8-mers

Sequence: AAGTCAAC
- binding signal (POU1 (OCT1 POU domain)): 0.0256 % of ANNNNAAN 8-mers
- binding signal (POU2 (OCT2 POU domain)): 0.0236 % of ANNNNAAN 8-mers
- binding signal [1]: 0.0308 % of ANNNNAAN 8-mers
- binding signal [2]: 0.0272 % of ANNNNAAN 8-mers

Sequence: AGAACAAA
- binding signal (POU1 (OCT1 POU domain)): 0.032 % of ANNNNAAN 8-mers
- binding signal (POU2 (OCT2 POU domain)): 0.0524 % of ANNNNAAN 8-mers
- binding signal [1]: 0.032 % of ANNNNAAN 8-mers
- binding signal [2]: 0.033 % of ANNNNAAN 8-mers

Sequence: ACTCCAAA
- binding signal (POU1 (OCT1 POU domain)): 0.0259 % of ANNNNAAN 8-mers
- binding signal (POU2 (OCT2 POU domain)): 0.0219 % of ANNNNAAN 8-mers
- binding signal [1]: 0.0277 % of ANNNNAAN 8-mers
- binding signal [2]: 0.0149 % of ANNNNAAN 8-mers

Sequence: AGTATAAC
- binding signal (POU1 (OCT1 POU domain)): 0.0278 % of ANNNNAAN 8-mers
- binding signal (POU2 (OCT2 POU domain)): 0.0328 % of ANNNNAAN 8-mers
- binding signal [1]: 0.0226 % of ANNNNAAN 8-mers
- binding signal [2]: 0.0248 % of ANNNNAAN 8-mers

Sequence: ATCGGAAT
- binding signal (POU1 (OCT1 POU domain)): 0.0717 % of ANNNNAAN 8-mers
- binding signal (POU2 (OCT2 POU domain)): 0.0869 % of ANNNNAAN 8-mers
- binding signal [1]: 0.0581 % of ANNNNAAN 8-mers
- binding signal [2]: 0.0768 % of ANNNNAAN 8-mers

Sequence: ATGTGAAG
- binding signal (POU1 (OCT1 POU domain)): 0.0484 % of ANNNNAAN 8-mers
- binding signal (POU2 (OCT2 POU domain)): 0.0627 % of ANNNNAAN 8-mers
- binding signal [1]: 0.046 % of ANNNNAAN 8-mers
- binding signal [2]: 0.0429 % of ANNNNAAN 8-mers

Sequence: AGCATAAA
- binding signal (POU1 (OCT1 POU domain)): 0.204 % of ANNNNAAN 8-mers
- binding signal (POU2 (OCT2 POU domain)): 0.213 % of ANNNNAAN 8-mers
- binding signal [1]: 0.0566 % of ANNNNAAN 8-mers
- binding signal [2]: 0.0867 % of ANNNNAAN 8-mers

Sequence: ACCTGAAC
- binding signal (POU1 (OCT1 POU domain)): 0.021 % of ANNNNAAN 8-mers
- binding signal [1]: 0.0113 % of ANNNNAAN 8-mers
- binding signal [2]: 0.0215 % of ANNNNAAN 8-mers

Sequence: ATCAGAAC
- binding signal (POU1 (OCT1 POU domain)): 0.0214 % of ANNNNAAN 8-mers
- binding signal (POU2 (OCT2 POU domain)): 0.0242 % of ANNNNAAN 8-mers
- binding signal [1]: 0.0238 % of ANNNNAAN 8-mers
- binding signal [2]: 0.0371 % of ANNNNAAN 8-mers

Sequence: ATTAAAAT
- binding signal (POU1 (OCT1 POU domain)): 0.614 % of ANNNNAAN 8-mers
- binding signal (POU2 (OCT2 POU domain)): 0.636 % of ANNNNAAN 8-mers
- binding signal [1]: 0.228 % of ANNNNAAN 8-mers
- binding signal [2]: 0.204 % of ANNNNAAN 8-mers

Sequence: AGGGTAAA
- binding signal (POU1 (OCT1 POU domain)): 0.0706 % of ANNNNAAN 8-mers
- binding signal (POU2 (OCT2 POU domain)): 0.0857 % of ANNNNAAN 8-mers
- binding signal [1]: 0.0679 % of ANNNNAAN 8-mers
- binding signal [2]: 0.0966 % of ANNNNAAN 8-mers

Sequence: ACGATAAG
- binding signal (POU1 (OCT1 POU domain)): 0.0275 % of ANNNNAAN 8-mers
- binding signal (POU2 (OCT2 POU domain)): 0.0311 % of ANNNNAAN 8-mers
- binding signal [1]: 0.0215 % of ANNNNAAN 8-mers
- binding signal [2]: 0.0314 % of ANNNNAAN 8-mers

Sequence: AGCCTAAT
- binding signal (POU1 (OCT1 POU domain)): 0.0503 % of ANNNNAAN 8-mers
- binding signal (POU2 (OCT2 POU domain)): 0.0811 % of ANNNNAAN 8-mers
- binding signal [1]: 0.0324 % of ANNNNAAN 8-mers
- binding signal [2]: 0.038 % of ANNNNAAN 8-mers

Sequence: AGCCCAAG
- binding signal (POU1 (OCT1 POU domain)): 0.0111 % of ANNNNAAN 8-mers
- binding signal [1]: 0.0129 % of ANNNNAAN 8-mers
- binding signal [2]: 0.0124 % of ANNNNAAN 8-mers

Sequence: ACCTCAAT
- binding signal (POU1 (OCT1 POU domain)): 0.0202 % of ANNNNAAN 8-mers
- binding signal (POU2 (OCT2 POU domain)): 0.0196 % of ANNNNAAN 8-mers
- binding signal [1]: 0.025 % of ANNNNAAN 8-mers
- binding signal [2]: 0.0289 % of ANNNNAAN 8-mers

Sequence: ATACTAAC
- binding signal (POU1 (OCT1 POU domain)): 0.0347 % of ANNNNAAN 8-mers
- binding signal (POU2 (OCT2 POU domain)): 0.0293 % of ANNNNAAN 8-mers
- binding signal [1]: 0.0304 % of ANNNNAAN 8-mers
- binding signal [2]: 0.0396 % of ANNNNAAN 8-mers

Sequence: ACTATAAT
- binding signal (POU1 (OCT1 POU domain)): 0.0595 % of ANNNNAAN 8-mers
- binding signal (POU2 (OCT2 POU domain)): 0.0748 % of ANNNNAAN 8-mers
- binding signal [1]: 0.0472 % of ANNNNAAN 8-mers
- binding signal [2]: 0.0388 % of ANNNNAAN 8-mers

Sequence: AAAGGAAT
- binding signal (POU1 (OCT1 POU domain)): 0.0953 % of ANNNNAAN 8-mers
- binding signal (POU2 (OCT2 POU domain)): 0.124 % of ANNNNAAN 8-mers
- binding signal [1]: 0.0901 % of ANNNNAAN 8-mers
- binding signal [2]: 0.0925 % of ANNNNAAN 8-mers

Sequence: ATAAGAAG
- binding signal (POU1 (OCT1 POU domain)): 0.0614 % of ANNNNAAN 8-mers
- binding signal (POU2 (OCT2 POU domain)): 0.0771 % of ANNNNAAN 8-mers
- binding signal [1]: 0.0562 % of ANNNNAAN 8-mers
- binding signal [2]: 0.0636 % of ANNNNAAN 8-mers

Sequence: ACGGAAAA
- binding signal (POU1 (OCT1 POU domain)): 0.0515 % of ANNNNAAN 8-mers
- binding signal (POU2 (OCT2 POU domain)): 0.0478 % of ANNNNAAN 8-mers
- binding signal [1]: 0.0593 % of ANNNNAAN 8-mers
- binding signal [2]: 0.0446 % of ANNNNAAN 8-mers

Sequence: AGAATAAA
- binding signal (POU1 (OCT1 POU domain)): 0.161 % of ANNNNAAN 8-mers
- binding signal (POU2 (OCT2 POU domain)): 0.182 % of ANNNNAAN 8-mers
- binding signal [1]: 0.0757 % of ANNNNAAN 8-mers
- binding signal [2]: 0.0892 % of ANNNNAAN 8-mers

Sequence: ACTGCAAG
- binding signal (POU1 (OCT1 POU domain)): 0.0133 % of ANNNNAAN 8-mers
- binding signal (POU2 (OCT2 POU domain)): 0.0144 % of ANNNNAAN 8-mers
- binding signal [1]: 0.016 % of ANNNNAAN 8-mers
- binding signal [2]: 0.0107 % of ANNNNAAN 8-mers

Sequence: ACTCCAAC
- binding signal (POU1 (OCT1 POU domain)): 0.0126 % of ANNNNAAN 8-mers
- binding signal [1]: 0.0113 % of ANNNNAAN 8-mers
- binding signal [2]: 0.0198 % of ANNNNAAN 8-mers

Sequence: ACACGAAG
- binding signal (POU1 (OCT1 POU domain)): 0.0206 % of ANNNNAAN 8-mers
- binding signal (POU2 (OCT2 POU domain)): 0.0196 % of ANNNNAAN 8-mers
- binding signal [1]: 0.0176 % of ANNNNAAN 8-mers
- binding signal [2]: 0.0157 % of ANNNNAAN 8-mers

Sequence: ACACAAAG
- binding signal (POU1 (OCT1 POU domain)): 0.0309 % of ANNNNAAN 8-mers
- binding signal (POU2 (OCT2 POU domain)): 0.0196 % of ANNNNAAN 8-mers
- binding signal [1]: 0.0418 % of ANNNNAAN 8-mers
- binding signal [2]: 0.0305 % of ANNNNAAN 8-mers
